Assay in all cases: qHTS profiling for inhibitors of Plasmodium falciparum proliferation (AID 504749); note: nearly all actives have a fitted effect of over 60% in size
Common to all, as to conditions: P. falciparum in erythrocytes, SYBR Green DNA, 72 h; series mostly up to 28.7 µM
A general note: Quantitative high-throughput screening tests each substance at several concentrations.

One assay relates to CP262. The method in brief:
(§1)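 Readout was DNA-dye fluorescence from lysed cultures, ex 485/em 535 nm. Parasitized red cells had grown 72 h with compound; data scaled between 0.29 uM artemisinin and DMSO wells and corrected using vehicle-only plates.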

Another assay deals with CP265. The method in brief:
as §1

In the next assay the test system is CP266. The method in brief: as §1
For another assay, the system named is CP268. Put shortly:
as §1

The test system of a further assay is CP269. Put shortly: as §1
The subject of the next assay is CP286. The method in brief:
as §1

The subject of a further assay is CP291. The method in brief:
as §1

A further assay has as its system CP297. Put shortly:
as §1

In another assay the test system is CP305. The method in brief:
as §1

For a further assay, the system named is CP260. The method in brief:
as §1

Results filed as inconclusive are left out. Calls of active or inactive are those of the source. Calls come from the whole dose curve; as a rule, active = well fitted inhibition curve with a large enough effect; inconclusive = small, poorly fitted or top-dose-only effect; inactive = flat fitted curve, though single readings scatter.
Potency is the fitted concentration of half-maximal effect.

As for `CCN(CC)C(=O)c1cccc(C)c1`, the molecule was classed as inactive in the assay with CP262, with CP266, in the assay on CP269, in the assay on CP291 and with CP297. The Potency result in the assay with CP265, in the assay with CP268, with CP286 and with CP305 was “inactive” each time.

On to `Cc1cc(C)c(NC(=O)CN(CC(=O)O)CC(=O)O)c(C)c1Br`, for which the Potency entry with CP260, in the assay on CP268, in the assay on CP286 and in the assay with CP305 was “inactive” each time. The molecule was called inactive in the assay with CP262, in the assay with CP266, in the assay with CP269, in the assay on CP291 and in the assay with CP297.

Regarding `CC(CN(C)C)C(C)(O)Cc1ccc(Cl)cc1` (centres undefined), the molecule was called inactive with CP262, in the assay with CP266 and in the assay on CP269.

For the molecule `Cc1[nH]c(C)c(Cl)c(=O)c1Cl`, the Potency in the assay on CP260 is 8.91 µM (active). Moreover, the Potency result with CP265, in the assay with CP268 and in the assay with CP305 was “inactive” each time. The call with CP266, in the assay with CP269, in the assay with CP291 and with CP297 was inactive.

Take `CCN1CC(CCN2CCOCC2)C(c2ccccc2)(c2ccccc2)C1=O` (centres undefined): the Potency entry with CP260, with CP268, in the assay on CP286 and in the assay on CP305 was “inactive” throughout. For the same molecule, the molecule was called inactive with CP262, with CP266, with CP269 and with CP291.

For the molecule `CC1CCN(CCCC(=O)c2ccc(F)cc2)CC1`, the Potency result in the assay with CP260, in the assay with CP265, in the assay with CP268, in the assay on CP286 and in the assay on CP305 was “inactive” in each case. Moreover, the molecule was called inactive with CP266, in the assay on CP269, with CP291 and in the assay on CP297.

As to `C[C@H]1COc2c(C3(N)CC3)c(F)cc3c(=O)c(C(=O)O)cn1c23`, the outcome with CP262, in the assay with CP266 and in the assay with CP269 was inactive. Moreover, the Potency result in the assay with CP265, with CP286 and in the assay on CP305 was “inactive” each time.

Consider `CCCCCCCCCCOc1cc2c(=O)c(C(=O)OCC)c[nH]c2cc1OCC`, for which the Potency in the assay on CP260 was 0.0035 µM (active); in the assay with CP268 it was 0.0024 µM (active); in the assay with CP286 it was 0.0035 µM (active); with CP305 it was 0.0021 µM (active).

Take `O=C(O)c1ccccc1C(=O)Nc1ccc(S(=O)(=O)Nc2nccs2)cc1`: the molecule was called inactive in the assay with CP262, with CP266, with CP269 and with CP291. The Potency result in the assay on CP265, with CP268, in the assay on CP286 and in the assay with CP305 was “inactive” each time.

As for `Nc1ncnc(Nc2ccccc2)n1`, the Potency entry with CP260, in the assay with CP265, in the assay on CP268, in the assay on CP286 and in the assay on CP305 was “inactive” each time. The call with CP266, in the assay with CP269, in the assay with CP291 and in the assay with CP297 was inactive.

For `COc1ccc2cc(CCC(C)=O)ccc2c1`, the Potency result with CP260, in the assay with CP265, with CP268, in the assay on CP286 and with CP305 was “inactive” each time. The outcome in the assay with CP269, in the assay on CP291 and with CP297 was inactive.

Take `Cc1c(N(C)C)c(=O)n(-c2ccccc2)n1C`: the outcome in the assay with CP262, with CP266, in the assay with CP269 and with CP297 was inactive. Also, the Potency entry in the assay with CP265, with CP268, in the assay with CP286 and with CP305 was “inactive” each time.

`COc1ccc(Cc2cnc(N)nc2N)cc1OC`: the molecule was called inactive in the assay on CP262, in the assay with CP266, with CP269 and in the assay with CP291. Also, the Potency result in the assay with CP265, in the assay on CP268, with CP286 and in the assay with CP305 was “inactive” throughout.

In the case of `NC(=O)c1ccc([N+](=O)[O-])cc1Cl`, the molecule was classed as inactive with CP262, in the assay on CP266, in the assay on CP269, in the assay on CP291 and in the assay on CP297. The Potency entry with CP268, in the assay with CP286 and with CP305 was “inactive” each time.

As to `CC[N+](CC)(CC(=O)Nc1c(C)cccc1C)Cc1ccccc1`, the Potency result in the assay with CP260, in the assay with CP265, in the assay on CP268, in the assay with CP286 and with CP305 was “inactive” throughout. The call with CP266, with CP269, with CP291 and with CP297 was inactive.

As for `Cc1cc(-n2nc3ccc(Cl)cc3n2)c(O)c(C(C)(C)C)c1`, the Potency entry with CP260, in the assay with CP268, in the assay with CP286 and in the assay with CP305 was “inactive” each time. Further, the result in the assay with CP262, with CP266, in the assay on CP269, in the assay on CP291 and with CP297 was inactive.

On to `Cc1cc(O)cc(C)c1Cl`, for which the call with CP262, in the assay on CP266, in the assay with CP291 and in the assay on CP297 was inactive. Besides, the Potency in the assay on CP265 was 11.2 µM (active). For the same molecule, the Potency entry in the assay on CP268 and in the assay on CP286 was “inactive” each time.

In the case of `CCCCCCCCCCCCCCCCN`, the molecule was classed as inactive with CP262, with CP269, with CP291 and in the assay with CP297. In addition, the Potency result in the assay with CP265, in the assay on CP268, with CP286 and in the assay with CP305 was “inactive” each time.

Take `CN/C(=C\[N+](=O)[O-])NCCSCc1csc(CN(C)C)n1`: the Potency entry in the assay with CP260, with CP265, with CP268, in the assay with CP286 and in the assay on CP305 was “inactive” in each case. Besides, the outcome in the assay on CP262, in the assay with CP269, with CP291 and in the assay on CP297 was inactive.

For `O=C(O)CCCc1ccccc1`, the outcome in the assay with CP262, with CP269, with CP291 and with CP297 was inactive. The Potency result in the assay with CP265, with CP268, in the assay on CP286 and in the assay on CP305 was “inactive” throughout.

`Cc1cc(OI)c(C(C)C)cc1-c1cc(C(C)C)c(OI)cc1C`: the molecule was classed as inactive with CP262 and in the assay with CP266. The Potency result in the assay with CP286 and with CP305 was “inactive” throughout.

Consider `CC[N+](C)(CC)CCOC(=O)C1c2ccccc2Oc2ccccc21`, for which the molecule was called inactive with CP262, in the assay on CP266, in the assay on CP269, in the assay with CP291 and with CP297. In addition, the Potency result with CP265, with CP268, in the assay on CP286 and in the assay with CP305 was “inactive” each time.

Turning to `NC(=O)CCCCC1CCSS1` (centres undefined), the result in the assay on CP262, in the assay on CP266, in the assay on CP269, with CP291 and with CP297 was inactive. Further, the Potency entry with CP265, in the assay with CP268 and with CP286 was “inactive” throughout.

On to `CCCCCCCC(=O)OCC(COC(=O)CCCCCCC)OC(=O)CCCCCCC`, for which the Potency result with CP260, in the assay with CP265, in the assay with CP268, with CP286 and in the assay on CP305 was “inactive” each time. Besides, the molecule was called inactive in the assay with CP262, with CP269, with CP291 and in the assay with CP297.

Turning to `C=CCSCC1Nc2cc(Cl)c(S(N)(=O)=O)cc2S(=O)(=O)N1` (centres undefined), the result in the assay on CP262, with CP266, in the assay on CP269, in the assay on CP291 and in the assay on CP297 was inactive. Besides, the Potency entry in the assay with CP265, with CP268, in the assay on CP286 and in the assay with CP305 was “inactive” each time.

Consider `CCN(CC)CCc1nc(-c2ccccc2)no1`, for which the molecule was classed as inactive in the assay with CP262, with CP266, in the assay with CP269, with CP291 and with CP297. Further, the Potency entry with CP265, with CP268, with CP286 and in the assay on CP305 was “inactive” each time.

`CC(=O)N(CC(O)CO)c1c(I)c(C(=O)NCC(O)CO)c(I)c(C(=O)NCC(O)CO)c1I` (centres undefined): the result in the assay on CP262, with CP266, in the assay with CP269, in the assay on CP291 and in the assay on CP297 was inactive. Besides, the Potency result with CP268, in the assay on CP286 and with CP305 was “inactive” throughout.

Turning to `Nc1c2c(nc3c1CCC3)CCCC2`, the Potency in the assay with CP286 was 11.2 µM (active); with CP305 it was 15.1 µM (active).

With `O=C1c2ccccc2C(=O)C1c1ccc(Br)cc1`, the call with CP262, in the assay with CP266, with CP291 and in the assay on CP297 was inactive. Besides, the Potency result with CP268 and in the assay on CP305 was “inactive” each time.

Values taken from PubChem BioAssay (NCATS).
